# In the OligoGym collection:
# Target: WNT16
# Experiment: pooled miR-30 sensor sort-seq; sequence = guide strand
# Settings: shRNA
# Note: reference of the scale not given here.
row,Sequence,sensor-assay potency score (higher = more potent)
1,TTAACAGTTGAAACTGATCTGT,-0.124
2,TAACAGTTGAAACTGATCTGTG,0.0469
3,TTCTTTGTCACTAAACATCTGT,-0.0723

# Target: WNT4
# Experiment: as above
# Settings: shRNA
row,Sequence,sensor-assay potency score (higher = more potent)
1,TACACCAGGTCCTCATCTGTGT,-0.668
2,TGCACTGTCCTGTCACAGCCGC,-1.01
3,ATGACTTCCAGGTTCCGCTTGC,-0.442
4,TTGTCAGAGCATCCTGACCACT,-1.18
5,TCGAGTGTGGAGCAGTTCCAGC,-1.25
6,TTGCACATCTGCACCTGCCTCT,0.262
7,TTGAACTGTGCGTTGCGTGGCA,0.0724
8,TGGAATTTGCAGCTGCAGCGTT,-0.943
9,AAGGAGTCGAGTGTGGAGCAGT,-0.667
10,TTTCTCGCACGTCTCCTCCTCT,-0.548
11,TTGGACGTCTTGTTGCATGTGC,0.653
12,TTGCGTGGCACCAGTGCCCTGG,-0.464

# Target: WRAP73
# Experiment: as above
# Settings: shRNA
row,Sequence,sensor-assay potency score (higher = more potent)
1,TAACAGGTTTCAGTGTCTGTAA,-0.596
2,TTGCTCTGTCGGTAACAGGTTT,-1.05
3,TTCGGGTTTGCTCTGTCGGTAA,-0.662
4,TAATCTTTGCAGTCGCGCCGTT,-0.556
5,TACGTGGACAACAACCGGCCAT,-0.35
6,TATTTACTCTCTGAGCTCGGGA,-0.387
7,TACATATTTACAAAAATGCTTT,-1.06
8,TTATACACCACTATCTTGGGAT,0.881
9,TTGTGCACAAGGACCAGACGGT,0.172
10,TTGGGAATGTTGTCGTTCCTTG,-0.237
11,TTGCTGAGGAGGGCCATCGAGT,-1.36
12,TTTCGGGTTTGCTCTGTCGGTA,-0.96

# Target: WRB
# Experiment: as above
# Settings: shRNA
row,Sequence,sensor-assay potency score (higher = more potent)
1,TCGTCCATCATGTTGACTGTGG,-0.317
2,TTACAGACTAAAATCCAACAGG,-0.429
3,TAGTGTTGTTCTTTTAACCATA,-0.891
4,TTGCATCCAAACACGAAGCTGA,0.58
5,TACTATACAACTCTTGCTCAAC,-0.82
6,ATATCTGGCAAACTCGTCCATC,-0.952
7,TTGAGCTTATCCGTCATCTTGT,0.602
8,TTGGCTAATTGAGCTGTCCGAG,-0.552
9,TCACATTTCGTACAGATCGAGG,-1.13
10,TAATACTATACAACTCTTGCTC,0.423
11,TTATCTTGGCTAATTGAGCTGT,-0.0399
12,TTAAATACAAAACACAAGTTGA,-0.499
